Assay outcomes (PubChem)
MRP reversal – reversal of MRP1-mediated doxorubicin resistance, primary screen, H69AR cells, doxorubicin co-treatment. 0.04% of 85,000 active. AID 602, 2007. H69AR cells + 2 uM doxorubicin, CellTiter-Glo, 72 h. differential viability (reversal), % at 10 µM;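 active = viability drop by adding the cancer drug above about 55%, with treated viability meeting a 40% cutoff, limit read from the data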;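 also: larger differential means the compound sensitizes cells more to doxorubicin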
ERb coact inh – inhibitors of ERβ-SRC1 coactivator interaction, primary screen, biochemical, TR-FRET, ERβ LBD, SRC-1 peptide; Estrogen receptor beta (Homo sapiens), Q92731; TR-FRET ER-beta LBD / SRC1-Cy5 peptide binding; receptor agonist-loaded with 1 µM estradiol; inhibition, % at 25.6 µM; 1.3% of 86,000 active;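 active = compounds whose percent inhibition of the receptor-coactivator binding signal exceeds about 50% in the single-dose screen, limit read from the data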
ERa coact pot – enhancers of ERα–SRC-1 coactivator binding, primary screen, biochemical, TR-FRET, ERα LBD, low estradiol. Estrogen receptor (Homo sapiens), P03372. TR-FRET ERalpha-LBD/SRC-Cy5 coactivator binding, 2 h; 100 = basal binding, no effect. coactivator binding (% of control), % at 25.6 µM. 1.3% of 86,000 active. AID 639, 2007; in the data active = activity above about 200%;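 also: binding measured in presence of low estradiol as agonist stimulus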
Target sequence (P03372 whole entry, looked up, the tested form may be a part): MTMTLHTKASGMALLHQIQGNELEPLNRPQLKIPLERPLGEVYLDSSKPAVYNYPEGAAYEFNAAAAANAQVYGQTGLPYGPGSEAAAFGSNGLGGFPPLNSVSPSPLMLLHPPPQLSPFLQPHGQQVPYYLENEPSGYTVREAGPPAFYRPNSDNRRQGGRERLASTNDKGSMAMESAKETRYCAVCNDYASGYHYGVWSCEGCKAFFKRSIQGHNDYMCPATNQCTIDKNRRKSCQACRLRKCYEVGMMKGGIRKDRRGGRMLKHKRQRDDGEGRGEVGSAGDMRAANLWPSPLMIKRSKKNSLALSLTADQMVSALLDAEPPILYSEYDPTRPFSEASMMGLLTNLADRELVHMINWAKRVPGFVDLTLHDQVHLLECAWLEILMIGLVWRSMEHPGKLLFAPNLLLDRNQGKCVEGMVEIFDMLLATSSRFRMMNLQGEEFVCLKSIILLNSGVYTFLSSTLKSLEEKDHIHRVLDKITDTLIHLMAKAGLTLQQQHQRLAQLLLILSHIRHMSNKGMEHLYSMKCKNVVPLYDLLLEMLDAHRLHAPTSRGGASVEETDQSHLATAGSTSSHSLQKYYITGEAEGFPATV
Smad3 FoxH1 inh – Smad3/FoxH1 peptide binding inhibitors, primary screen, biochemical, TR-FRET. AID 630, 2007. TR-FRET Smad3/Dy647-FoxH1 peptide binding, europium anti-His. inhibition, % at 25 µM. Mothers against decapentaplegic homolog 3 (Homo sapiens), P84022. 0.29% of 88,000 active;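 active = compounds that reduce the energy-transfer binding signal between the protein and its labelled peptide by more than half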
ERa coact inh – ERα–SRC-1 coactivator interaction inhibitors, primary screen, biochemical, TR-FRET, ERα LBD, estradiol-bound | Estrogen receptor (Homo sapiens), P03372 | TR-FRET ER-alpha LBD / SRC-1 peptide | inhibition, % at 25.6 µM | 1.7% of 86,000 active | AID 629, 2007; in the data active = inhibition above about 50%
MRP-1 activ – H69AR viability gain despite doxorubicin, primary screen, MRP-1 activator project, H69AR cells, CellTiter-Glo; viability increase, % at 10 µM; 0.61% of 140,000 active; viability rescue; AID 799, 2007;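 active = viability gain under doxorubicin at or above a set limit, the compound median plus 3 SD, cut at about 4.7% in these data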;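 also: MRP-1 overexpressing cells given doxorubicin 25 µM after compound pretreatment; 18-22 h compound pretreatment then 72 h with doxorubicin before readout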
A number is an active result; – = inactive; · = no result shown; [ ] = remark or other dose. Most compounds without a hit are left out; they make up all but 2.8% or so of the library.

SMILES	MRP reversal	ERb coact inh	ERa coact pot	Smad3 FoxH1 inh	ERa coact inh	MRP-1 activ
COc1nc(-c2ccccc2)ccc1-c1noc(-c2ccco2)n1	–	–	229	–	–	–
CCOC(=O)c1ccc(NC2=CC(=O)C(=O)c3ccccc32)cc1	–	–	–	78	–	–
O=C1c2ccccc2C(=O)C1c1ccc2ccccc2n1	–	–	217[fluorescence artefact?]	–	52[fluorescence artefact?]	–
O=C(O)/C=C/C=C/c1ccc2c(c1)OCO2	·	·	·	–	·	·
COc1ccc(-c2nnc(SCC(=O)/C(C#N)=C(\C)N)o2)cc1	–	75	–	–	56	–
COc1cc(C(=O)Nc2cccc(-c3nc4cc(C)ccc4o3)c2)cc(OC)c1OC	–	–	252[fluorescence artefact?]	–	72[fluorescence artefact?]	–
O=C(CSc1nc2c(sc3ccccc32)c(=O)n1Cc1ccco1)NCC1CCCO1 (stereo not given)	–	–	279[fluorescence artefact?]	–	–	–
CCC(Sc1nc2cc(OC)c(OC)cc2c2nc(C)nn12)C(=O)NCc1ccco1 (stereo not given)	–	–	–	–	50.4[fluorescence artefact?]	·
CC1=NN(C(N)=S)C(=O)C1N=Nc1ccc(C)cc1C (stereo not given)	·	·	·	·	·	–
Cc1nc2c(cnn2-c2ccc(Cl)cc2)c(=O)n1-c1ccc2c(c1)OCCO2	–	–	–	–	–	·
CC(=O)Nc1ccc(S(=O)(=O)NC(C(=O)O)C(C)C)cc1 (stereo not given)	–	65.8[fluorescence artefact?]	–	–	–	·
CCOc1ccccc1OCC(=O)NCc1ccco1	–	–	–	–	–	–
O=C(CSc1ccc(Cl)cc1)Nc1cc(-c2nc3ncccc3o2)ccc1Cl	·	·	·	·	·	–
C=CCn1c(=O)c2ccccc2n2c(SCc3nnc(-c4ccccc4Br)o3)nnc12	–	–	–	–	52[fluorescence artefact?]	–
CCn1c(SCC(=O)OC)nc2sc3c(c2c1=O)CCC3	·	·	·	·	·	–
S=C(NCc1ccccn1)Nc1ccccc1Cl	·	·	·	·	·	8.2
CCOC(=O)C1=C(O)/C(=C/c2cn(CC(=O)NCC3CCCO3)c3ccccc23)SC1=Nc1ccc(C)cc1 (stereo not given)	–	–	–	–	78	·
COc1ccccc1NC(=O)C1=C(C)NC(SCC(=O)c2ccc(C)cc2)=C(C#N)C1c1ccco1 (stereo not given)	–	–	203	–	–	–
CCN(c1cccc(C)c1)S(=O)(=O)c1cnc[nH]1	–	–	–	–	–	–
CCOc1cc2[nH]c(=S)n(CCc3ccc(OC)c(OC)c3)c(=O)c2cc1OCC	–	–	–	–	56.7[fluorescence artefact?]	–
COc1ccc(-c2csc(NC(=O)c3cc(-c4cccs4)nc4ccccc34)n2)c(OC)c1	·	·	·	·	·	4.8
C[N+](C)(C)CCN(Cc1cccs1)c1ccccn1	·	·	·	–	·	·
Cc1nc2ccc3nc(NC(=O)c4ccco4)sc3c2s1	–	50[fluorescence artefact?]	–	–	–	·
OCc1ccncc1.OCc1ccncc1.[Cl][Pt]([Cl])([Cl])[Cl]	·	·	·	–	·	·
Cc1ccc(-c2nn3c(C)nnc3s2)cc1NC(=O)CSc1ccc(Cl)cc1	–	–	–	–	–	–
SMILES	MRP reversal	ERb coact inh	ERa coact pot	Smad3 FoxH1 inh	ERa coact inh	MRP-1 activ
O=C(Nc1cccc(C(F)(F)F)c1)c1ccc2nc(-c3ccco3)c(-c3ccco3)nc2c1	–	81[fluorescence artefact?]	–	–	84[fluorescence artefact?]	–
COc1ccc2c(c1)c1c(C)c3cnccc3c(C)c1n2CCCN	·	·	·	87	·	·
COc1ccc(Cl)cc1-c1nc(-c2ccc(Br)o2)no1	–	–	277[fluorescence artefact?]	–	59[fluorescence artefact?]	–
Cc1ccc(CSCc2nnc(SCC(=O)N3CCN(c4ccccc4)CC3)n2C)cc1	·	·	·	·	·	5.0
COc1ccccc1Cn1c(=O)c2ccccc2n2c(Sc3ncnc4sccc34)nnc12	–	–	258.5[fluorescence artefact?]	–	–	–
O=C(/C(=C/c1ccc(Cl)cc1)c1nc2ccccc2[nH]1)c1cccs1	·	·	·	·	·	–
C[N+](C)(C)CC(=O)N/N=C/c1ccncc1	·	·	·	–	·	·
COc1ccc(-c2nc3ccccc3o2)cc1NC(=O)c1ccc(Br)o1	–	–	257.4[fluorescence artefact?]	–	–	–
COc1cc(NC(=O)c2ccc(Br)o2)c(C(=O)O)cc1OC	–	–	–	–	–	–
Cc1ccc(C(=O)Nc2nc(C)c(C)s2)o1	–	–	–	–	–	–
COc1ccc(-c2ccc(-c3noc(-c4ccccc4)n3)c(OC)n2)cc1	–	–	–	–	–	–
COc1ccc(OC)c(NC(=S)N2CCC(C(O)(c3ccccc3)c3ccccc3)CC2)c1	·	·	·	·	·	–
Cn1nc(-c2ccc(Cl)cc2)nc2c(=O)n(C)c(=O)nc1-2	–	–	–	80	–	–
O=C(CSc1nnc(-c2ccco2)c(-c2ccco2)n1)Nc1ccccc1	–	86.2[fluorescence artefact?]	–	–	84.2[fluorescence artefact?]	–
CCOC(=O)c1sc(NC(=O)Nc2ccccc2)cc1C	·	·	·	·	·	–
CCn1c2ccccc2c2nnc(SCc3ccccc3)nc21	–	–	–	–	56.4[fluorescence artefact?]	–
COC(=O)c1cc2c(=O)n3cccc(C)c3nc2n(Cc2cccnc2)c1=N	–	–	–	–	–	·
COc1nc(-c2ccc(Cl)cc2)ccc1-c1noc(-c2ccncc2)n1	–	–	369[fluorescence artefact?]	–	65[fluorescence artefact?]	·
C/C=C(\C)c1nnc(NC(=O)c2ccco2)s1	–	–	–	–	–	–
N=C(N)c1ccc(/C=C/c2ccc(C(=N)N)cc2)cc1	·	·	·	–	·	·
COc1cccc(-c2csc3nnc(SCC(=O)c4ccc(NC(C)=O)cc4)n23)c1	–	–	224	–	–	–
CC(C)C[C@H](N)C(=O)O	·	·	·	–	·	·
N=c1c(-c2nc3ccccc3[nH]2)cc(C(=O)c2cccs2)nn1-c1ccc(Cl)cc1	–	52.5	–	–	89.7[fluorescence artefact?]	·
O=C(NNC(=O)c1cccnc1)Nc1cccc2ccccc12	·	·	·	·	·	5.7
Cc1c(C(=O)O)nc(/C=C/C(=O)O)[nH]c1=O	·	·	·	–	·	·
CCOC(=O)c1c(O)[nH]c(=O)c(CC)c1C	·	·	·	–	·	·
